# Rows were chosen to be rich in hits. Some 9.2% of all compounds tested hit in one or more screens of this group.
# NPC1 promoter act: activates the NPC1 promoter | Huh7 NPC1 promoter luciferase reporter, 24 h | Potency, µM (titrated, usually from 9.22 µM), most hits filed as activators | actives 2.4% (n = 320,000) | AID 485313; also: nearly all actives have a fitted effect of over 60% in size
#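 Cells: Huh7 expressing luciferase under the NPC1 promoter, 1500/well. Seeded 2 h, compound added, incubated 24 h at 37 °C. Luciferase reagent, 10 min ambient, then luminescence.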
# ELG1 DNA repair: inhibitors of ELG1-dependent DNA repair in HEK293T cells. HEK293T ELG1-luciferase reporter, luminescence, 16 h; DNA damage induced by 5-fluorouridine. actives 2.3% (n = 330,000). Potency, µM (top dose mostly 46.1 µM), most hits filed as inhibitors; also: nearly all actives have a fitted effect of over 55% in size
#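 HEK293T cells expressing luciferase-tagged ELG1 (2,000/well) received 5-Fluorouridine plus compound or DMSO for 16 hr at 37 °C. Luciferase was read by ONE-Glo luminescence after 30 min at room temperature.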
# FLuc modulator: inhibits or activates purified firefly luciferase, miR-21 counter-screen. purified FLuc, Km substrates, luminescence inhibition. AID 588342. P08659. actives 6.9% (n = 360,000). Potency, µM (highest dose often 57.5 µM), most hits filed as inhibitors; also: nearly all actives have a fitted effect of over 55% in size
# Target sequence (P08659 whole entry, looked up): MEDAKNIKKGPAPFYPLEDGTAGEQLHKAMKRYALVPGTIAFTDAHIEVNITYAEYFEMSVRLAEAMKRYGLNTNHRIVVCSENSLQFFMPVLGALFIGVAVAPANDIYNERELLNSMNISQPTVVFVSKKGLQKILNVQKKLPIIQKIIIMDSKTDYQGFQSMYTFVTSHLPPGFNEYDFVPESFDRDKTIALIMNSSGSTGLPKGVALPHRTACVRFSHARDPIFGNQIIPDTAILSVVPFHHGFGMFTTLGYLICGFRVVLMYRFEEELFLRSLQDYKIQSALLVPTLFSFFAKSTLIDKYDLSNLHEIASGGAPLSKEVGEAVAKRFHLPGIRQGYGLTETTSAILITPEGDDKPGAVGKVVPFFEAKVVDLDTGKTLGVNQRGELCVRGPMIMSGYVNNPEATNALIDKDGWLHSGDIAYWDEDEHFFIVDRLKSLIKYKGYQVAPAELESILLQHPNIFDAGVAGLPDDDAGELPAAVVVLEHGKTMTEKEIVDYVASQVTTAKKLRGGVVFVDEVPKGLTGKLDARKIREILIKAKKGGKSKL
#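 Purified P. pyralis luciferase, 10 nM final, with Km-level 10 uM D-luciferin and 10 uM ATP in 50 mM Tris acetate pH 7.5, 10 mM Mg acetate, 0.01% Tween-20, 0.05% BSA; 6-point qHTS titration about 60 µM downward; luminescence read.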
# SMN2 splice enh: increases expression of the SMN2 splice variant; HEK293 SMN2-luciferase splicing reporter, luminescence, 30-36 h; Potency, µM (highest dose often 46.1 µM), actives largely listed as activators; actives 2.8% (n = 210,000); AID 1458; also: nearly all actives have a fitted effect of over 55% in size
#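 HEK293 cells carry an SMN2 […]–luciferase reporter in which exon 7 inclusion puts luciferase in frame. Cells were plated 10-12 h before compound addition, then incubated 30-36 h at 37C. ONE-Glo luminescence was read; sodium butyrate at 4.5 mM final served as control.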
# Rab9 promoter act: activators of Rab9 promoter; Huh7 Rab9 promoter-luciferase reporter, luminescence, 24 h; Potency, µM (doses to about 9.22 µM), usual class: activators; actives 2.8% (n = 320,000); also: nearly all actives have a fitted effect of over 60% in size
#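 Measured in stably transfected Huh7 cells bearing a Rab9 promoter–luciferase construct: 24 h compound treatment at 37 °C, followed by luminescence detection.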
# ELG1 genotoxic: inducers of genotoxicity in HEK293T ELG1-luciferase cells; HEK293T ELG1-luciferase reporter, luminescence, 16 h; Potency, µM (highest dose often 46 µM), usual class: activators; actives 1.3% (n = 330,000); AID 504466; also: nearly all actives have a fitted effect of over 60% in size
#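 HEK293T cells expressing luciferase-tagged ELG1 were exposed to compound or DMSO vehicle for 16 hr at 37 °C and 5% CO2. Luciferase activity was then measured with ONE-Glo after 30 min at room temperature.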
# A number is an active result; . = inactive; ? = inconclusive; / = no result shown; [ ] = another dose, or the depositor's remark. Calls follow the shape of the dose curve; as a rule, active = well fitted curve in the direction sought with a large enough effect; inconclusive = small, poorly fitted or top-dose-only effect, or another doubt; inactive = no such curve, though single readings can be large; an effect the other way counts as inactive or inconclusive.
SMILES,NPC1 promoter act,ELG1 DNA repair,FLuc modulator,SMN2 splice enh,Rab9 promoter act,ELG1 genotoxic
NC(=O)c1ccccc1NS(=O)(=O)Cc1ccc(Cl)cc1,.,.,.,.,.,.
O=C(OCC(=O)N1CCCc2ccccc21)c1ccccc1[N+](=O)[O-],?,?,15µM,/,?,?
CC(C)=CCC/C(C)=C/CNC(=O)C[C@H]1C[C@H](C(=O)N2CCOCC2)[C@@]2(CCC3CCCC3)c3[nH]c4cc(CCC(=O)N(C)C)ccc4c3CCN2C1=O,/,23µM,/,/,/,.
Cc1nc2ccccn2c1C(=O)/C=C/c1ccc(F)cc1,2.8µM,?,3µM,.,?,.
COc1ccc(N/C=C\C(=O)c2ccc3c(c2)OCO3)cc1,1.8µM,?,0.27µM,?,3.5µM,?
Cc1cc(C)cc(C(=O)OCC(=O)N2CCCC2)c1,.,?,.,/,.,.
COc1cc(C(=O)Nc2ccc3ccccc3c2)cc(OC)c1OC,.,.,19µM,/,.,?
Cc1ccc(C(=O)NCC(=O)Nc2cc(C)ccn2)cc1,.,?,26.9µM,/,.,?
CCc1nnc(NC(=S)Nc2ccccc2)s1,?,?,?,22.4µM,?,.
CCc1nnc(N2C(=O)c3ccccc3C2(O)c2ccccc2)s1 (centres undefined),.,.,.,/,.,.
CCN(CC)S(=O)(=O)c1cccc(NC(=O)C(=O)c2c(-c3ccccc3)cc3ccccn23)c1,.,16µM,.,.,.,.
COc1ccc2nc(NC(=O)CN3C(=O)NC4(CCCCC4)C3=O)sc2c1,.,.,15.1µM,/,.,.
Cc1ccccc1N(Cc1cc(=O)[nH]c2ccccc12)C(=O)C(C)C,.,.,.,/,.,.
CCOc1ccc(NC(=O)Cn2cc(C(=O)c3ccccc3)c(=O)c3cc4c(cc32)OCCO4)cc1,/,/,.,.,/,/
CS(=O)(=O)c1ccccc1C(=O)Nc1ccc(-c2nc3ccccc3[nH]2)cc1,?,?,13µM,/,3.5µM,.
Fc1ccccc1NC(=S)NCCc1ccccc1,?,?,?,.,?,.
COc1ccc(/C(N)=N/OC(=O)c2ccco2)cc1,0.5µM,?,0.95µM,6.3µM,0.35µM,0.46µM
CC(C)C(NC(=O)c1ccco1)C(=O)OCC(=O)c1ccccc1 (centres undefined),.,.,16.9µM,/,.,.
COc1cccc(NC(=O)CSc2nnc(NC(=O)c3ccco3)s2)c1,.,?,24µM,/,.,.
O=C(NCCc1ccccc1)c1cccnc1,?,?,?,?,3.16µM,13µM
CCCN(C(=O)Cc1coc2cc(OC)ccc12)C1CCS(=O)(=O)C1 (centres undefined),/,.,/,/,/,.
Cc1ccc(C)c(OCCn2c(=O)c3c(ncn3C3CCCC3)n(Cc3ccccc3)c2=O)c1,.,21µM,.,.,.,.
COc1cc(/C=C2/C(C)=C(C#N)c3nc(N)c(C#N)c(C)c32)ccc1OCC(=O)O,.,.,.,?,.,.
Cc1nn(-c2ccccc2)c2sc(C(=O)N3CCOCC3)cc12,?,?,10.7µM,11.2µM,3.55µM,?
COC(=O)Cc1c(C)c2ccc(OCC(C)=O)c(C)c2oc1=O,?,?,?,12.6µM,?,9.2µM
SMILES,NPC1 promoter act,ELG1 DNA repair,FLuc modulator,SMN2 splice enh,Rab9 promoter act,ELG1 genotoxic
Cc1ccc(C(=O)OCC(=O)NCc2ccccc2)cc1S(=O)(=O)N1CCCCC1,.,.,?,/,.,.
Cc1ccc(OC(=O)N2CCOCC2)cc1,.,?,?,.,.,?
CCCN(CCC)c1ccc(/C=C/c2ccc3cc(OCC)ccc3n2)cc1,?,?,6.75µM,/,2.24µM,.
Cc1ccccc1OCC(=O)NNC(=O)c1cc(S(=O)(=O)N2CCOCC2)ccc1N1CCCC1,.,.,.,/,.,.
Cc1ccc(C(=O)NNC(=O)c2csc(N3CCOCC3)n2)s1,.,.,.,/,.,.
CC(=O)Nc1ccc(S(=O)(=O)Nc2nc3ccccc3s2)cc1,.,.,.,.,.,.

# Bioassay records as filed in PubChem.
